Screening results deposited in PubChem BioAssay by Johns Hopkins Ion Channel Center.
In the library only some 2.4% were active in any assay of this set; here they are far more common.
CHT block: human CHT choline transport inhibition; CHT-expressing cells, membrane potential dye, choline response; active compounds read low; Q9GZV3; B-score at 10 µM; hit rate 0.86% among 310,000;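 active = B-score over 3 SD under the library average, and starting fluorescence ratio not unusually high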;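 note: choline stimulus applied at its EC90 after an EC20 pre-addition; B-score computed on integrated fluorescence ratio after choline addition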
TMEM16A act: activates or potentiates the mouse TMEM16A chloride channel. Q8BHY3. HEK293 TMEM16A/YFP-H148Q/I152L, iodide quench fluorescence; active compounds read low. B-score at 10 µM. hit rate 0.3% among 340,000;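 active = fluorescence-ratio B-score plate-corrected deviation score at least 3 library SD below zero, with starting fluorescence score within 5 deviations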;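 note: channel opened by trigger with iodide after compound preincubation; score built on the fluorescence ratio of max minus min over baseline; more negative score means more quench and so TMEM16A activation or potentiation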
CHT allo act: human CHT allosteric activation. hit rate 0.49% among 310,000. B-score at 10 µM. AID 488977. CHT-expressing cells, membrane potential dye, choline EC20; active compounds read high; LV-AA mutant CHT in HEK293 cells. Q9GZV3;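 active = initial fluorescence not abnormally high and integrated response B-score, plate-corrected, over 3 SD above library mean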
ANO1 block: inhibitors of mouse TMEM16A calcium-activated chloride channel. Q8BHY3. HEK293 TMEM16A/YFP iodide influx fluorescence, ionomycin. normalized B-score (activity score, 25-100; higher = stronger inhibition) at 10 µM. hit rate 1.2% among 310,000;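 active = ratio plate-corrected score three or more library SD toward inhibition, starting fluorescence score within five deviations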;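 note: score derived from kinetic fluorescence span divided by baseline fluorescence per well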
CHT inh conf: human CHT inhibition, confirmatory screen. CHT-expressing cells, choline membrane potential dye; LV-to-AA substituted CHT, HEK293 cells. CHT activity remaining % of control (active compounds read low), % at 10 µM. shares compounds with CHT block. hit rate 70% among 2,400. AID 493221;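 active = choline transporter activity left, mean of duplicates at 10 µM, below buffer-only control mean minus 3 SD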;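 note: depolarization triggered by choline at its EC90 following an EC20 pre-addition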
HEK293 CHT ctr: activity in parental HEK293 cells lacking CHT; membrane potential dye, choline response; active = decrease or increase beyond buffer ±3SD; AID 493222; membrane potential ratio readout (active if shifted either direction beyond buffer ±3SD; no single direction) at 10 µM; hit rate 4% among 2,400; shares compounds with CHT block;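 note: parental cells lack the transporter so any hit is non-specific; ratio is peak minus trough fluorescence over baseline after EC90 choline challenge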
Large screens that a line does not name were inactive (follow-up assays come after a bar, where shown); ! = not confirmed by another sample.

CC(C)(C)C(=O)NC(=S)NNC(=O)C(c1ccccc1)c1ccccc1	CHT block -6.6, ANO1 block 100 | CHT inh conf 36% | HEK293 CHT ctr inactive
CCCN(C(=O)c1cn(CC)c2nc(C)ccc2c1=O)c1c(N)n(Cc2ccccc2)c(=O)[nH]c1=O	CHT block -5.3 | CHT inh conf 33% | HEK293 CHT ctr inactive
COC(=O)C1C(=O)C(C(=O)c2ccc([N+](=O)[O-])cc2)C(=O)CC1(C)C (stereo not given)	none
COc1ccccc1-c1nc(C#N)c(NCCCn2ccnc2)o1	none
Cc1c(C(C)C)c(=O)n(-c2ccc(S(=O)(=O)NCc3ccccc3)cc2)n1C	ANO1 block 25
O=C(O)c1ccc(-c2nc(-c3ccccc3Cl)cs2)cc1	CHT block -5.4 | CHT inh conf 40% | HEK293 CHT ctr inactive
COc1ccc(-c2nn(-c3ccccc3)cc2/C=N/NC(=O)c2ccc3c(c2)OCO3)cc1	none (no result: TMEM16A act)
COCCOc1cc(-n2cccc2)c(Cl)cc1Cl	none
O=C(Nc1ccc(N2CCOCC2)nc1)c1ccccc1Cl	none
CCNc1nc2[nH]c(=O)c3c(c2s1)OC(N)=C(C#N)C3c1ccc(C)cc1 (stereo not given)	CHT block -4.95 | CHT inh conf 67.3% | HEK293 CHT ctr inactive
N#CCN1CCN(CCC(=O)Nc2ccc(OCc3ccccc3)cc2)CC1	none | CHT inh conf inactive | HEK293 CHT ctr inactive
Cc1ccc(C)c(OCC(=O)Nc2ccc(S(=O)(=O)Nc3ccccn3)cc2)c1C	CHT block -7.2 | CHT inh conf 59% | HEK293 CHT ctr inactive
COc1cccc(C(=O)C(C#N)=C(SC)SC)c1	CHT block -5.8 | CHT inh conf 36% | HEK293 CHT ctr inactive
CC1=C(C(=O)OC(C)C)C(c2ccc(Br)s2)NC(=O)N1C (stereo not given)	CHT block -5.1 | CHT inh conf 58% | HEK293 CHT ctr inactive
COc1ccccc1NC(=O)C(C)NS(=O)(=O)c1ccc(Cl)cc1 (stereo not given)	none
Cc1ccc(-n2cc(CN3CCNC(=O)CC3)c(-c3cccc(C)c3)n2)cc1	none
N#CCCn1c(O)c(N=NC(=O)CNC(=O)c2cccs2)c2ccccc21	none
O=C(O)c1cccc2c1/C(=N/Nc1ccc([N+](=O)[O-])cc1[N+](=O)[O-])c1ccccc1-2	CHT block -6.2 | CHT inh conf 69% | HEK293 CHT ctr inactive
CCSc1nnc(NC(=O)CSc2nnc(C)c(=O)n2N)s1	none
CCCn1c2ccccc2c2cnn(CC(=O)NCCCN3CCCC(C)C3)c(=O)c21 (stereo not given)	CHT block -6.64 | CHT inh conf 26.1% | HEK293 CHT ctr inactive
CNCCNC[C@H](Cc1cccc2ccccc12)NCCc1ccccc1	none (no result: CHT block, CHT allo act, ANO1 block)
CN[C@H]1CC[C@@H](c2ccc(Cl)c(Cl)c2)c2ccccc21	CHT block -6.77! | CHT inh conf inactive | HEK293 CHT ctr inactive
CCC(=O)Nc1cc(Cl)ccc1N1CCN(C(=O)CC)CC1	CHT block -8.09 | CHT inh conf 66.6% | HEK293 CHT ctr inactive
O=C(c1ccco1)N1CCN(C(=O)c2ccc(COc3ccc(Cl)cc3Cl)o2)CC1	CHT block -6.34 | CHT inh conf inactive | HEK293 CHT ctr inactive
Cc1nn(-c2ccccc2)c(C)c1C(=O)OCC(=O)NC(=O)NC1CCCC1	CHT block -10.6 | CHT inh conf 60.3% | HEK293 CHT ctr inactive
CCC(Oc1ccccc1)C(=O)N(C)CC(=O)N(CC(C)C)c1c(N)n(CC(C)C)c(=O)[nH]c1=O (stereo not given)	none
CN1CCN(NC(=O)c2ccc(Cl)s2)CC1	none
COc1cc(NC(=O)CCC(=O)c2cccs2)cc(OC)c1	none
O=[N+]([O-])c1ccccc1S(=O)(=O)NCCC1=CCCCC1	ANO1 block 25
COc1cccc(NC(=O)CCNS(=O)(=O)c2ccc3c(c2)CC(C)N3C(=O)C2CC2)c1 (stereo not given)	CHT block -5.2 | CHT inh conf inactive | HEK293 CHT ctr inactive
